Reference: PubChem BioAssay AID686978 (National Center for Advancing Translational Sciences (NCATS), 2013)
Hit rate of the full screen: of about 420,000 compounds, about 64,000 (15%) were called active. Inconclusive results (about 27%) are left out. Calls follow the shape of the dose curve; as a rule, active = well fitted inhibition curve with a large enough effect; inconclusive = small, poorly fitted or top-dose-only effect; inactive = flat fitted curve, though single readings scatter. Not all results are given here. Entries that show only a call come without a potency.

Experiment: qHTS for Inhibitors of human tyrosyl-DNA phosphodiesterase 1 (TDP1): qHTS in cells in absence of CPT; also: nearly all actives have a fitted effect of over 55% in size
Conditions: DT40 Tdp1-/- hTDP1 cells, no CPT, ATP luminescence, 48 h; activity change, negative = growth inhibition: at 46.2 µM (top of the series)
Outline: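 No-CPT arm: Tdp1-/-;hTDP1 DT40 cells (400/well) plus compounds, incubated ≥48 hr at 37 °C. Readout CellTiter-Glo luminescence.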
Potency is read from the fitted curve at half-maximal effect.

Compound | Potency
Cc1ccc(S(=O)(=O)C2C(=O)NC3(C)CC2c2ccccc2O3)cc1 (stereo not given) | inactive
CNC(=O)C(=O)N/N=C/c1ccccn1 | inactive
CCCCOc1ccc(C(=O)NO)cc1 | 15.8 µM (active)
CO/N=C(\C(=O)N[C@@H]1C(=O)N2C(C(=O)O)=CCS[C@H]12)c1csc(N)n1 | inactive
O=C(Nc1ccncc1)c1cc2ccccc2o1 | 8.2 µM (active)
O=C(CNc1ccc(F)cc1F)NC(=O)NCc1ccco1 | inactive
CCC(=O)Nc1ccc2c(c1)nc(CCN1CCN(c3ccccn3)CC1)n2C | inactive
CCCCOCCCNC(=O)c1ccccc1OCC | inactive
O=C(c1ccc(OC2CCN(Cc3ccccn3)CC2)cc1)N1CCCCCC1 | inactive
CN1CCCN(S(=O)(=O)c2ccc3c(c2)OCCO3)CC1 | inactive
CC1(C)Cc2c(sc3nc(SCC(=O)NCc4ccccc4)n(-c4ccccc4)c(=O)c23)CS1 | inactive
O=C(Oc1cccc(N2C(=O)C3C4c5ccccc5C(c5ccccc54)C3C2=O)c1)c1ccco1 (stereo not given) | 29.1 µM (active)
CC(C)OC(=O)CC(=O)CC(O)c1cccc([N+](=O)[O-])c1 (stereo not given) | inactive
CCOC(=O)N1CCN(C(c2ccnc3ccccc23)c2nnnn2-c2c(C)cccc2C)CC1 (stereo not given) | inactive
CC1CCN(CCCNC(=O)CN2C(=O)CSc3ccc(S(=O)(=O)N4CCCCC4)cc32)CC1 | inactive
CSCCC(NC(=O)c1ccco1)C(=O)NCCc1ccc(F)cc1 (stereo not given) | inactive
COc1ccc([C@H]2N[C@]3(CCCN(Cc4ccco4)C3=O)[C@H]3C(=O)N(C)C(=O)[C@@H]23)cc1 | inactive
CC(CCCc1ccccc1)NC(=O)c1nn(-c2ccc(Cl)cc2)nc1CO (stereo not given) | 20.6 µM (active)
CN(C(=O)CCNC(=O)Cn1ccc2ccccc2c1=O)c1ccc(Br)cc1 | inactive
CCOC(=O)N1CCN(Cc2oc(CO)cc(=O)c2O)CC1 | inactive
COC(=O)C1C(=O)NCC1c1ccc(OC)cc1 (stereo not given) | inactive
COc1ccc(-c2nc(CS(=O)CC(=O)NCc3ccccc3)c(C)o2)cc1OC (stereo not given) | inactive
COC(=O)c1c(NC(=O)c2cc(=O)c3c(C)cc(C)cc3o2)sc2c1CCCC2 | inactive
COc1ccc(-c2cc(=O)c3c(O)cc(O[C@@H]4O[C@H](CO[C@@H]5O[C@@H](C)[C@H](O)[C@@H](O)[C@H]5O)[C@@H](O)[C@H](O)[C@H]4O)cc3o2)cc1O | inactive
CC(=O)Nc1cccc(Nc2nc(-c3cccs3)nc3ccccc23)c1 | 8.2 µM (active)
C/C(CC(=O)NC(C)c1ccccc1)=N\NC(N)=S (stereo not given) | inactive
CC(=O)N1CCN(CC(c2ccccc2)c2ccccc2)CC1 | inactive

Compound | Potency
CC1CCCN(CC(O)COc2ccc3c(c2)OCO3)C1 (stereo not given) | inactive
O=C(Cc1ccc(Cl)cc1)c1ccccc1 | inactive
COC(=O)c1cccc([N+](=O)[O-])c1CS(=O)(=O)c1ccc(C)cc1 | inactive
Brc1nc2ncnc(NCc3ccco3)c2[nH]1 | inactive
COc1ccc(C(=O)NCCCN2CCOCC2)cc1Br | inactive
NS(=O)(=O)c1ccc(NC(=S)NC(=O)c2cccnc2)cc1 | inactive
Cc1ccc(F)c(S(=O)(=O)NC(=O)C2(C)CCN2C(=O)c2ccco2)c1 (stereo not given) | inactive
COc1ccc(OC)c(-c2csc(NC(=O)COC(=O)C3CC3)n2)c1 | inactive
O=S(=O)(c1cccc(Cn2nnc(-c3ccc(F)cc3)n2)c1)N1CCOCC1 | 20.6 µM (active)
CC(C)(O)C(=O)NN(C(=O)c1ccccc1)c1cccc(Br)c1 | inactive
CCOc1ccc(C(=O)c2cn(Cc3ccccc3OC)c3ccc(F)cc3c2=O)cc1 | 20.6 µM (active)
CC(C)NS(=O)(=O)c1ccc(NC(=O)c2cccnc2)cc1 | inactive
CCCN(CCC)CCNC(=O)Cn1cnc2sc(C)c(S(=O)(=O)N3CCC(C)CC3)c2c1=O | inactive
COc1ccccc1-c1cc2nc(NCc3cccc(Cl)c3)ccn2n1 | 18.4 µM (active)
COC(=O)C1=C(C)NC(=S)NC1c1ccc(OCC(=O)N2CC(C)OC(C)C2)c(OC)c1 (stereo not given) | inactive
C#CCOCCOCCOCCNc1nc(N2CCN(C(=O)[C@H](Cc3ccc(O)cc3)n3cc(C(N)CC(C)C)nn3)CC2)nc(N2CCN(C(=O)[C@H](CCC(=O)O)n3cc(C(N)[C@H](C)CC)nn3)CC2)n1 (stereo not given in full) | inactive
Cn1c(=O)c2c(n3c4ccccc4nc13)NC(=O)CC2c1cccc(Cl)c1 (stereo not given) | inactive
CCn1nccc1C(=O)Nc1ccc(S(=O)(=O)NC23CC4CC(CC(C4)C2)C3)cc1 | 16.4 µM (active)
CCN1C[C@@H]2[C@@H]3C(=O)N(Cc4ccccc4)C(=O)[C@@H]3[C@](C)(C1=O)N2C(=O)c1ccc(C(C)(C)C)cc1 | inactive
Cc1c(C(=O)N(C)CCc2cnn(C)c2)oc2c(F)cccc12 | inactive
CCCCn1c(N)c(N(CCOC)C(=O)c2cccc(OCc3ccccc3)c2)c(=O)[nH]c1=O | inactive
COc1ccc(C(=O)CSc2c(C(C)C)cnc3c2c(=O)n(C)c(=O)n3C)cc1 | 13 µM (active)
CCN(CC(=O)Nc1c(F)cccc1F)C(=O)CN1c2cccc3cccc(c23)S1(=O)=O | inactive
COc1cc(OC)cc(C(=O)OCC(=O)Nc2ccc(F)cc2F)c1 | inactive
O=C(CCN1C(=O)[C@@H]2Cc3ccccc3CN2C1=O)NCc1ccccc1 | inactive
Cc1cccc(OCC(=O)Nc2ccc(C(=O)O)cc2NC(=O)COc2cccc(C)c2)c1 | inactive
Cc1cccc(CCNC(=O)Cn2ncc3c([nH]c4ccc(C)cc43)c2=O)c1 | inactive

Compound | Potency
C#CCN1C(=O)C(O)(CC(=O)c2cc(OC)ccc2OC)c2ccccc21 (stereo not given) | 16.4 µM (active)
CCN(CC)c1ccc(C(=O)Nn2c(C)nc3ccccc3c2=O)cc1 | inactive
O=C(CN1C2=NCCN2c2ccccc21)c1cccs1 | inactive
COc1ccc(CCNC(=O)c2cn(C)c3ccc(S(=O)(=O)N(C)C4CCCCC4)cc3c2=O)cc1OC | inactive
COc1ccc(/C=C/c2noc(-c3ccccc3OC(C)=O)n2)cc1 | inactive
NS(=O)(=O)c1ccc(NC(=O)COC(=O)c2c3c(nc4ccccc24)/C(=C\c2ccc4c(c2)OCO4)CCC3)cc1 | 13 µM (active)
c1ccc2c(c1)CSc1sccc1C2=C1CCNCC1 | 16.4 µM (active)
COc1ccc(Br)cc1/C=N/Nc1ccc(S(=O)(=O)Nc2ccccc2C(=O)O)cc1[N+](=O)[O-] | inactive
CCCS(=O)(=O)NC(=O)C1(C)CCCN(C(=O)c2ccnc(Cl)c2)C1 (stereo not given) | inactive
CCCOc1ccc(Cc2c(O)nc(N)[nH]c2=O)cc1C | inactive
Cc1ccc(SCCC(=O)NCc2ccccn2)cc1 | inactive
CC1CCCN(c2csc3ccc(F)cc3c2=O)C1 (stereo not given) | inactive
O=C(O)c1ccccc1N=N/C(=N/Nc1cc(S(=O)(=O)O)ccc1O)c1ccccc1 | inactive
CC12CN(NC(=O)c3ccc(Cl)cc3)C3(C#N)CC1CCC23C (stereo not given) | inactive
CCCN(CCC)C(=O)C1c2ccccc2Oc2ccccc21 | 25.9 µM (active)
CCOC(=O)Cn1c2c(c(-c3ccccc3OC)cc1=O)CCCC2 | inactive
Cc1ccc(-c2c3c(=O)n(C)c(=O)n(C)c3cn2-c2ccccc2O)cc1 | inactive
COc1cccc2c1cc1c(=O)n(CC(=O)N3CCN(c4cccc(Cl)c4)CC3)nc(C)n12 | inactive
Cc1cc(C)c2nc(NC(=O)C3CCCO3)sc2c1 (stereo not given) | inactive
OCCN1CCN(C(=S)c2ccc(-c3ccccc3)cc2)CC1 | inactive
CCOC(=O)c1cccc(NC(=O)CCn2nnc3ccccc32)c1 | inactive
COc1ccccc1OCC(=O)Nc1c2c(nn1-c1ccc(F)cc1)CS(=O)(=O)C2 | inactive
O=C(OCc1cn(-c2ccc(Cl)c(Cl)c2)nn1)c1ccccc1Cl | inactive
COc1cc2nc(N3CCN(C(=O)[C@@H]4CCCO4)CC3)nc(N)c2cc1OC | inactive
CCOC(=O)CCNC(=O)N1CCCC(C(=O)c2ccccc2SC)C1 (stereo not given) | inactive
O=C(Cc1ccccc1Cl)N1CCN(c2ccccn2)CC1 | inactive
COc1ccc(Cl)cc1NS(=O)(=O)c1cccc(C(=O)NCC2CCCO2)c1 (stereo not given) | inactive

Compound | Potency
COC(=O)c1scc(-c2ccc(C)cc2)c1S(=O)(=O)Nc1cc(Cl)c(OC)cc1OC | 11.6 µM (active)
CCOC(=O)c1c(-n2cnnn2)sc(C)c1C | inactive
CCc1cccc(NC(=O)CCNS(=O)(=O)c2cccc3nonc23)c1 | inactive
COc1cc(CCN=Cc2ccccc2O)c([N+](=O)[O-])cc1OC | inactive
Cc1cc(C)cc(C(=O)NCCN2CCOCC2)c1 | inactive
CN(CCCNC(=O)CN1C(=O)CC(C)(C)S(=O)(=O)c2ccccc21)C1CCCCC1 | inactive
CCC/C(O)=C1\C(=O)CC(C)(C)CC1=Nc1ccccc1OC | 14.6 µM (active)
CCCCSc1[nH]c(=O)c(C(=O)OCC)cc1C#N | inactive
COc1ccc(/C=C(\NC(=O)c2ccccc2)C(=O)NCCN2CCOCC2)cc1OC | inactive
COc1ccc(-c2csc(Nc3cccc(C)n3)n2)cc1OC | 25.9 µM (active)
Oc1c(C(c2ccco2)N2CCC3(CC2)OCCO3)sc2ncnn12 (stereo not given) | inactive
Nc1cc(=O)c2[nH]cnc2[nH]1 | inactive
COCCOC(=O)C1=C(C)NC(=O)NC1c1cc2c(cc1Br)OCO2 (stereo not given) | inactive
Cc1cc(NC(=O)CCS(=O)(=O)c2ccc(F)cc2)no1 | inactive
O=C(NNS(=O)(=O)c1ccccc1C(F)(F)F)c1cc2ncc(C(F)(F)F)cc2s1 | inactive
NS(=O)(=O)c1cccc(NC(=O)COC(=O)c2cc([N+](=O)[O-])ccc2N2CCCC2)c1 | inactive
COc1cc(C2/C(=C(\O)c3ccc4c(c3)CC(C)O4)C(=O)C(=O)N2c2nnc(C)s2)cc(OC)c1OC (stereo not given) | inactive
Cc1cc(Br)ccc1NC(=O)c1cnc(N2CCN(c3ccccn3)CC2)c2ccccc12 | 13 µM (active)
O=C(CCN1CCCO1)N1CCCC(N2CCN(c3cccc(C(F)(F)F)c3)CC2)C1 (stereo not given) | inactive
OCCN1CCN(c2nnc(-c3ccccc3)c3ccccc23)CC1 | inactive
Cc1ccc(OCC(=O)Oc2ccccc2[N+](=O)[O-])cc1 | inactive
Cc1nc2ccc(C(=O)O)cc2[nH]1 | inactive
Cc1ccc(CN(C(=O)COc2ccc(Cl)cc2C)C2CCS(=O)(=O)C2)o1 (stereo not given) | 23.1 µM (active)
CC(=O)NC(Cc1c[nH]c2ccccc12)C(=O)NCCc1ccccc1 (stereo not given) | inactive
